The values that follow come from PubChem BioAssay (EPA / NIEHS).

Inconclusive results are not listed. Activity calls are given as the source filed them. Rule for the calls, unless noted: active = hit-call score of the fitted dose curve at least 0.9, where 1 is the maximum; inconclusive = response in the unintended direction; inactive = score below 0.9.

Chain of human Retinoic Acid Receptor gamma (RARg), RARG (gene 5916) (P13631 whole entry, looked up): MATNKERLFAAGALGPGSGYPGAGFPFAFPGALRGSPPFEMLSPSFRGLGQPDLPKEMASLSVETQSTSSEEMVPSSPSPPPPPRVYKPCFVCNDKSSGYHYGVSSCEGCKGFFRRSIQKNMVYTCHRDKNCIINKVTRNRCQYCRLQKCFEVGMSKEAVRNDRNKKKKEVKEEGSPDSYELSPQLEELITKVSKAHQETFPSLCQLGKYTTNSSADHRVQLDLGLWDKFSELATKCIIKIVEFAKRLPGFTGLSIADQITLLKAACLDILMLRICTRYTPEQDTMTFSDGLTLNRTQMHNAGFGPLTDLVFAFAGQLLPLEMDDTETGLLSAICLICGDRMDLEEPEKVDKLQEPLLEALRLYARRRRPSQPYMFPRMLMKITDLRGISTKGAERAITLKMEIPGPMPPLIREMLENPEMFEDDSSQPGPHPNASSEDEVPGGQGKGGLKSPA
Chain of Peroxisome proliferator-activated receptor gamma (Homo sapiens) (P37231 whole entry, looked up): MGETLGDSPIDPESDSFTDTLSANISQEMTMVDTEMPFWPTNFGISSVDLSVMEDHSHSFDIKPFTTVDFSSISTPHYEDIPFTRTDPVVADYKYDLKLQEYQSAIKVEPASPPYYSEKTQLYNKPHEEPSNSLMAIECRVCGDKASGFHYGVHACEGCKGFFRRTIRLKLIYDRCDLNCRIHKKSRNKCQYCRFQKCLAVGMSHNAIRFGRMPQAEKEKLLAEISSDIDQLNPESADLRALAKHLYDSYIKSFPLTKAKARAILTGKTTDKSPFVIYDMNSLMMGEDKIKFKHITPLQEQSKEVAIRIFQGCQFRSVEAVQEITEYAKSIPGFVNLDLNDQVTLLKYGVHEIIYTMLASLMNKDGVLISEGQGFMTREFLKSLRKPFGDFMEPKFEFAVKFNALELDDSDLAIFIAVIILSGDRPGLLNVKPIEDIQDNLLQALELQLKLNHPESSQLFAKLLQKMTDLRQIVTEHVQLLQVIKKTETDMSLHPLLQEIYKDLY

Read-out in one test: Intercellular Adhesion Molecule 1 (ICAM1), ICAM1 (gene 3383)
Nature of the test: BSK_3C_ICAM1: BioMAP Diversity Plus: 3C Assay for Intercellular Adhesion Molecule 1 (ICAM1) Biomarker Activity (AID 2283003; active = hit-call score of the fitted dose curve at least 0.9, where 1 is the maximum; inactive = score below 0.9). Conditions: primary human endothelial cells (HUVEC); actives raise or lower the signal. In a few lines:
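Primary human umbilical vein endothelial cells in the BioMAP 3C system were exposed to chemicals for 24 h, then ICAM-1 was quantified by ELISA. Activity was fitted bidirectionally against the DMSO negative control baseline.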
`C#C[C@]1(O)CC[C@H]2[C@@H]3CCC4=Cc5oncc5C[C@]4(C)[C@H]3CC[C@@]21C`: the outcome was inactive.
For the compound `CC1CCC(C(C)CS)CC1S` (configuration not stated), the AC50 was 27.4 µM (active).
`CC(=O)O[C@]1(C(C)=O)CC[C@H]2[C@@H]3C[C@H](C)C4=CC(=O)CC[C@]4(C)[C@H]3CC[C@@]21C`: the result was inactive.
For the compound `O=C(O)C[C@H](O)C[C@H](O)/C=C/c1c(C2CC2)nc2ccccc2c1-c1ccc(F)cc1`, the result was inactive.

In a further test the target is Retinoic acid receptor alpha (Homo sapiens) (UniProt P10276). The test can be described thus: ATG_RARa_TRANS: Attagene TRANS-FACTORIAL HepG2 Assay for human Retinoic Acid Receptor alpha (RARa) (AID 2283005).
Chain of Retinoic acid receptor alpha (Homo sapiens) (P10276 whole entry, looked up): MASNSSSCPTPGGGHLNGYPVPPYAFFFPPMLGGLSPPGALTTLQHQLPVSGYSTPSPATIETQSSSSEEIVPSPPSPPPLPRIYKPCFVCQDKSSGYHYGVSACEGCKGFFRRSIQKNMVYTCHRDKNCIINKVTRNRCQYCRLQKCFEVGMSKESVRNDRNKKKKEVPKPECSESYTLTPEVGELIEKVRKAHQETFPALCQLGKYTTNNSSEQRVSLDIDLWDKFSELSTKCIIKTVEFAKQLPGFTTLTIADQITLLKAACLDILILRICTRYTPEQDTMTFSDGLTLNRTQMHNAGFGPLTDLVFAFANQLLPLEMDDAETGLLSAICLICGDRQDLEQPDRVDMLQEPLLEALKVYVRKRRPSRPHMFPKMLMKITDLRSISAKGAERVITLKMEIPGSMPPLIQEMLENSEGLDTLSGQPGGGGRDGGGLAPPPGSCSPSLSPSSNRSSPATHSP
Settings: not given
In a few lines:
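HepG2 cells transiently transfected with multiple reporter units expressing chimeric RARα-GAL4 fusion, with GAL4-UAS-driven reporters. After 24 h compound exposure, reporter mRNA induction quantified by RT-PCR and capillary electrophoresis with fluorescent labeling; gain-of-signal fitted relative to DMSO control.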
As for `C=CC[N+](C)(C)CC=C`, the compound was classed as inactive.
On the same count and under the same terms, next, `C=CC(=O)OCCOCCOCC`: “inactive”.
The same measure, in the same setting: next, `CCCCCCCCCCCCOCCO`: “inactive”; `C=O`: “inactive”.

The next test has as its target Peroxisome proliferator-activated receptor gamma (Homo sapiens) (UniProt P37231). The test can be described thus: ATG_PPARg_TRANS: Attagene TRANS-FACTORIAL HepG2 Assay for human Peroxisome Proliferator-activated Receptor-gamma (PPARg) (AID 2283007).
Settings: not given
The method in brief:
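After 24 h of chemical exposure, transfected HepG2 cells carrying PPARγ-Gal4 chimera reporter constructs are lysed for RNA. Reporter transcripts are measured by RT-PCR and capillary electrophoresis with fluorescent labelling, and gain of signal is fitted versus DMSO.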
On to `CC(C)(Oc1ccc(CCNC(=O)c2ccc(Cl)cc2)cc1)C(=O)O`, for which the AC50 was 27.6 µM (active).
Same read-out and setting: next, `C=CCOc1nc(OCC=C)nc(OCC=C)n1`: 61.4 µM (active).
With `OCCOc1cccc(OCCO)c1`, the compound was called inactive.
On the same count and under the same terms, next, `C#C[C@]1(O)CC[C@H]2[C@@H]3CCC4=Cc5oncc5C[C@]4(C)[C@H]3CC[C@@]21C`: “inactive”.
As to `CC1CCC(C(C)CS)CC1S` (configuration not stated), the concentration at half-maximal activity (AC50) is 41 µM (active).
As for `O=[N+]([O-])c1ccc(C=Cc2ccc([N+](=O)[O-])cc2S(=O)(=O)O)c(S(=O)(=O)O)c1`, the outcome was inactive.
Still for that read-out and setting: next, `O=C1NC(=O)c2ccccc21`: “inactive”; `O=c1oc(=O)c2cc3c(=O)oc(=O)c3cc12`: “inactive”.
With `C=CC(=O)OCCOCCOCC`, the AC50 was 17 µM (active).
Same read-out and setting: with `CCCCCCCCCCCCOCCO` the figure was 33.4 µM (active); with `CC(=O)O[C@]1(C(C)=O)CC[C@H]2[C@@H]3C[C@H](C)C4=CC(=O)CC[C@]4(C)[C@H]3CC[C@@]21C`, 21.9 µM (active); with `O=C(O)C[C@H](O)C[C@H](O)/C=C/c1c(C2CC2)nc2ccccc2c1-c1ccc(F)cc1`, 20.2 µM (active).
In the case of `O=S(=O)(O)NC1CCCCC1`, the call was inactive.
For the compound `Nc1nc2ccc([N+](=O)[O-])cc2s1`, the AC50 was 29.7 µM (active).
Consider `C=CC(C)(C)O`, for which the compound was classed as inactive.
Still for that read-out and setting: next, `CCCCCCCCCOC(C)=O`: “inactive”.
For `N#Cc1nc(Cl)c(Cl)c(Cl)c1Cl`, the AC50 was 0.206 µM (active).
Still for that read-out and setting: with `Cc1ccc(C=O)s1` the figure was 32.8 µM (active).
For the compound `NC(=O)c1ccccc1Cl`, the compound was classed as inactive.
`CC1(C)CCC(C)(C)c2cc(C(=O)Nc3ccc(C(=O)O)cc3)ccc21`: the AC50 is 100 µM (active).

A further test deals with Nuclear receptor subfamily 1 group I member 2 (Homo sapiens) (UniProt O75469). The test can be described thus: ATG_PXR_TRANS: Attagene TRANS-FACTORIAL HepG2 Assay for human Pregnane X Receptor (PXR) (AID 2283008).
Chain of Nuclear receptor subfamily 1 group I member 2 (Homo sapiens) (O75469 whole entry, looked up): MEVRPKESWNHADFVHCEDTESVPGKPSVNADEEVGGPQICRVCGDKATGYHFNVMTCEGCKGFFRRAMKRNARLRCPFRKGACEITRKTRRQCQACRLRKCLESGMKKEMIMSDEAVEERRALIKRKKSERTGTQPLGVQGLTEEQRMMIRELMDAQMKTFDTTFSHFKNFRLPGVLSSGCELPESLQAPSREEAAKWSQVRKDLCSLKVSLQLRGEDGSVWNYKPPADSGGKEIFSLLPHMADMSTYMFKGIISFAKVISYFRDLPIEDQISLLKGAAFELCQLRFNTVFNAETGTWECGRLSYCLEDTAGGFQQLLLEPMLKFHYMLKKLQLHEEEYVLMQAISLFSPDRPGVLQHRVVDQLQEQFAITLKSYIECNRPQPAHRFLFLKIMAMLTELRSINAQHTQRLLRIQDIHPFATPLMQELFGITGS
Settings: not given
In a few lines: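 Measures mRNA induction of a GAL4-UAS-driven reporter in human HepG2 cells transiently expressing PXR fused to Gal4, following 24 h treatment. DMSO served as negative control and baseline.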
As for `CN(C)c1ccc(O)c2c1C[C@H]1C[C@H]3[C@H](N(C)C)C(=O)C(C(N)=O)=C(O)[C@@]3(O)C(=O)C1=C2O`, the result was inactive.
Turning to `CC(C)(Oc1ccc(CCNC(=O)c2ccc(Cl)cc2)cc1)C(=O)O`, the compound was called inactive.
Consider `CC(O)C(C)O` (configuration not stated), for which the call was inactive.
On to `C=CCOc1nc(OCC=C)nc(OCC=C)n1`, for which the AC50 was 14.9 µM (active).
Consider `CCOC(=O)c1ccccc1OC`, for which the outcome was inactive.
On the same count and under the same terms, with `C=CC[N+](C)(C)CC=C` the entry was “inactive”; with `CC(C)(C)C(=O)c1ccccc1`, “inactive”.
On to `OCCOc1cccc(OCCO)c1`, for which the call was inactive.
In the case of `Cc1ccc(C(=O)O)o1`, the call was inactive.
With `C#C[C@]1(O)CC[C@H]2[C@@H]3CCC4=Cc5oncc5C[C@]4(C)[C@H]3CC[C@@]21C`, the AC50 was 5.38 µM (active).
As for `CC1CCC(C(C)CS)CC1S` (configuration not stated), the AC50 was 2.84 µM (active).
Regarding `Cc1c(N(C)C)c(=O)n(-c2ccccc2)n1C`, the call was inactive.
For `C=CC(=O)OCCOCCOCC`, the AC50 is 40 µM (active).
For the compound `CC(=O)O[C@]1(C(C)=O)CC[C@H]2[C@@H]3C[C@H](C)C4=CC(=O)CC[C@]4(C)[C@H]3CC[C@@]21C`, the result was inactive.
The same measure, in the same setting: next, `O=C(O)C[C@H](O)C[C@H](O)/C=C/c1c(C2CC2)nc2ccccc2c1-c1ccc(F)cc1`: “inactive”.
On to `O=C(O)CCCCCCCCCCC(=O)O`, for which the compound was called inactive.
Same read-out and setting: next, `O=S(=O)(O)NC1CCCCC1`: “inactive”; `CCCC(=O)OCCC(C)CCC=C(C)C` (configuration not stated): “inactive”.
`Nc1nc2ccc([N+](=O)[O-])cc2s1`: the call was inactive.
On to `C=CC(C)(C)O`, for which the compound was called inactive.
The same measure, in the same setting: with `Cc1ccc(C(C)C)cc1O` the entry was “inactive”; with `CC(c1cc2ccccc2s1)N(O)C(N)=O` (configuration not stated), “inactive”.
`CCCCCCCCCOC(C)=O`: the compound was classed as inactive.
Still for that read-out and setting: with `Cc1ccc(C=O)s1` the entry was “inactive”.
On the same count and under the same terms, next, `O=C(COc1ccc(Cl)cc1)N1CCN(Cc2ccc3c(c2)OCO3)CC1`: “inactive”; `C=O`: “inactive”.

The next test has as its target human Retinoic Acid Receptor gamma (RARg), RARG (gene 5916) (UniProt P13631). Nature of the test: ATG_RARg_TRANS: Attagene TRANS-FACTORIAL HepG2 Assay for human Retinoic Acid Receptor gamma (RARg) (AID 2283009).
Settings: not given
The method in brief: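 HepG2 cells transiently transfected with multiplexed reporter units expressing chimeric RARg-GAL4 and GAL4-UAS-driven reporters; 24 h compound exposure. Reporter mRNA quantified by RT-PCR with fluorescent labelling and capillary electrophoresis; gain-of-signal fitted relative to DMSO baseline.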
As for `CCOC(=O)c1ccccc1OC`, the call was inactive.
For `C=CC[N+](C)(C)CC=C`, the call was inactive.
Still for that read-out and setting: with `CC1CCC(C(C)CS)CC1S` (configuration not stated) the entry was “inactive”; with `O=c1oc(=O)c2cc3c(=O)oc(=O)c3cc12`, “inactive”; with `C=CC(=O)OCCOCCOCC`, “inactive”.
For `C=O`, the outcome was inactive.

For another test, the target named is human RAR-related Orphan Receptor beta (RORb), RORB (gene 6096) (UniProt Q92753). Nature of the test: ATG_RORb_TRANS: Attagene TRANS-FACTORIAL HepG2 Assay for human RAR-related Orphan Receptor beta (RORb) (AID 2283010).
Chain of human RAR-related Orphan Receptor beta (RORb), RORB (gene 6096) (Q92753 whole entry, looked up): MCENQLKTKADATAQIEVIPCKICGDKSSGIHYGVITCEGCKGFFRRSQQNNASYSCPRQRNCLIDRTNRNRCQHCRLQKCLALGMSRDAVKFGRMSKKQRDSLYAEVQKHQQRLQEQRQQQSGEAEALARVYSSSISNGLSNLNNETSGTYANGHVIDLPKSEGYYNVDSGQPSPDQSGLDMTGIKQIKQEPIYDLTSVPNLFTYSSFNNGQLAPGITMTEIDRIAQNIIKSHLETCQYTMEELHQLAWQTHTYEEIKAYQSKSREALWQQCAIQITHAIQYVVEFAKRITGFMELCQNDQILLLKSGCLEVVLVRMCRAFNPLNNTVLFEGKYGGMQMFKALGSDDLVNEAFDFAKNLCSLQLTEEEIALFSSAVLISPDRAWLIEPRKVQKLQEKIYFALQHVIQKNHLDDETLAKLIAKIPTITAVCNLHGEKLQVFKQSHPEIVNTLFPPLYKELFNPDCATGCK
Settings: not given
In a few lines:
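HepG2 cells were transiently transfected with multiplexed GAL4-UAS reporter units expressing chimeric nuclear receptor–GAL4 proteins, then dosed for 24 h. Reporter mRNA was quantified by RT-PCR with fluorescent labelling and capillary electrophoresis; gain of signal was fitted relative to DMSO.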
Consider `CN(C)c1ccc(O)c2c1C[C@H]1C[C@H]3[C@H](N(C)C)C(=O)C(C(N)=O)=C(O)[C@@]3(O)C(=O)C1=C2O`, for which the result was inactive.
The same measure, in the same setting: next, `CC(O)C(C)O` (configuration not stated): “inactive”; `C=CC[N+](C)(C)CC=C`: “inactive”.
As for `CC(C)(C)C(=O)c1ccccc1`, the compound was classed as inactive.
Regarding `C#C[C@]1(O)CC[C@H]2[C@@H]3CCC4=Cc5oncc5C[C@]4(C)[C@H]3CC[C@@]21C`, the result was inactive.
Same read-out and setting: with `O=[N+]([O-])c1ccc(C=Cc2ccc([N+](=O)[O-])cc2S(=O)(=O)O)c(S(=O)(=O)O)c1` the entry was “inactive”.
As for `Cc1c(N(C)C)c(=O)n(-c2ccccc2)n1C`, the compound was classed as inactive.
The same measure, in the same setting: with `COCCOCCOCCOCCOCCO` the entry was “inactive”; with `O=C1NC(=O)c2ccccc21`, “inactive”; with `C=CC(=O)OCCOCCOCC`, “inactive”.
On the same count and under the same terms, with `O=C(O)C[C@H](O)C[C@H](O)/C=C/c1c(C2CC2)nc2ccccc2c1-c1ccc(F)cc1` the entry was “inactive”.
For the compound `O=C(O)CCCCCCCCCCC(=O)O`, the compound was called inactive.
Still for that read-out and setting: with `CCCC(=O)OCCC(C)CCC=C(C)C` (configuration not stated) the entry was “inactive”; with `Cc1ccc(C(C)C)cc1O`, “inactive”; with `N#Cc1nc(Cl)c(Cl)c(Cl)c1Cl`, “inactive”.
On the same count and under the same terms, with `Cc1ccc(C=O)s1` the entry was “inactive”.
For the compound `NC(=O)c1ccccc1Cl`, the outcome was inactive.

By AC50 is commonly meant the midpoint of the concentration-response curve, whichever way the signal moves.
